Assay [1] deals with Cytochrome P450 1A2 (Homo sapiens) (UniProt P05177). Description: p450-cyp1a2 (AID 410; calls by dose curve). The essentials:
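Luminescent demethylation readout: Luciferin-ME (100uM, equal to Km) turned over by 20nM CYP1A2 for 60 min at room temperature after NADPH regeneration addition, following 10 min compound preincubation. Normalization used 57 uM furafylline as full inhibition.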

A short description of assay [2]: NFAT Signaling Pathway (AID 444; active means well fitted curve in either direction with a large enough effect, not every such curve was filed as active;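 further: carbachol stimulus at about its EC50 of 1 µM final; on the % scale 0 is the no-effect control and ±100 the full control effect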). The following applies: Jurkat NFAT-bla M1, carbachol, beta-lactamase ratio, 5 h; at 38 µM (top of the series). The essentials:
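Read-out: CCF4 FRET ratio (460 nm/530 nm) after 1 h RT dye loading, used for %activity and AC50 from titration series. Cells: Jurkat NFAT-β-lactamase/M1 line, treated with compound plus 1 uM carbachol for 5 h, 37 °C.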

Assay [3] in a line: Stat Signaling Pathway (AID 446; active means well fitted curve in either direction with a large enough effect, not every such curve was filed as active;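 further: ME-180 cervical cancer cells given 40 pM IL-6 alongside compound; SIE-controlled beta-lactamase reporter measured as 460/530 nm FRET emission ratio; on the % scale 0 is the no-effect control and ±100 the full control effect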). The gist of the method:
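FRET read-out (405 nm excitation, 460/530 nm emission) of a beta-lactamase reporter under a STAT-inducible element in ME-180 cervical carcinoma cells. Cells with compound receive 40 pM IL-6 for 5 h. Values are normalised to AC90 stimulation and AC90 JAK-inhibitor controls.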

For assay [4], the target named is Glucocorticoid receptor (Homo sapiens) (UniProt P04150). In words: GR-GFP Redistribution (AID 450;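 active means compounds whose dose series gives a full or clear partial fitted curve of increased nuclear translocation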; further: potency means the concentration at half of the fitted maximal effect). The note with it: U2OS GR-GFP nuclear translocation, laser cytometry, 2 h.
Sequence of Glucocorticoid receptor (Homo sapiens) (P04150 whole entry, looked up, the tested form may be a part): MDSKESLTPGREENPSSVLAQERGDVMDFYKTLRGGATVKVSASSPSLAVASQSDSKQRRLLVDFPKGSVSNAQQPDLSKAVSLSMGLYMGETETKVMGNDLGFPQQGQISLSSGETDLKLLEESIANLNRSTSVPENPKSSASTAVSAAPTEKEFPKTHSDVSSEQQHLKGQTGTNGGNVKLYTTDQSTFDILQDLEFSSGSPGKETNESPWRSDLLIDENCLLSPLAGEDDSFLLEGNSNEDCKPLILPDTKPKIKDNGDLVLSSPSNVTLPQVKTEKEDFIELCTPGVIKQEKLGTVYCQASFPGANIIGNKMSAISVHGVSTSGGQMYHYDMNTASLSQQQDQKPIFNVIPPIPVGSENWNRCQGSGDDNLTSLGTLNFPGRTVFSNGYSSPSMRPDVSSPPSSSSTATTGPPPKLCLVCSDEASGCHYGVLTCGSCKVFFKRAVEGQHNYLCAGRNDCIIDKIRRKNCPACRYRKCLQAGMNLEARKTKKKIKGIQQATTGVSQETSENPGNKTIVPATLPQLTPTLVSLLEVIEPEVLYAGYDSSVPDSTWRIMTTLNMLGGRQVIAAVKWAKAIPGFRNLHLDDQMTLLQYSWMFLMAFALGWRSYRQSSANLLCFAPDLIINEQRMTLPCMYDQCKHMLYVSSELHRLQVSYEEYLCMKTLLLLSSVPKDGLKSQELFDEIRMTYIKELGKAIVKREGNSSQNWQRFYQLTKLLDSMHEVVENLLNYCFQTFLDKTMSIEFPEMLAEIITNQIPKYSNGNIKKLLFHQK
The target is the same in assay [5]. Description: GR-EFC Redistribution (AID 451; calls by dose curve; further: potency means the concentration at half of the fitted maximal effect). The following applies: CHO-K1 GR-EFC translocation, beta-gal luminescence, 2 h. The gist of the method: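 Translocation of GR-ED fusion to nuclear EA restores b-gal, read by luminescence after 1 h room-temperature detection. Engineered CHO-K1 biosensor cells, 1,000/well, exposed 2 h at 37 C to titrations up to 46 uM final.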

Assay [6] concerns the target Mitogen-activated protein kinase 10 (Mus musculus) (UniProt Q61831). In words: JNK3 AlphaScreen Assay (AID 530; active means well fitted curve in either direction with a large enough effect, not every such curve was filed as active;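 further: kinase came from lysate of stimulated human HepG2 cells; signal reports phosphorylation of biotinylated GST-cJun 1-79 at Ser73 with 10 µM ATP; on the % scale 0 is the no-effect control and ±100 the full control effect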). The gist of the method:
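qHTS titrations with 15 min compound pre-incubation before adding ATP (10 uM final). Read-out: AlphaScreen of Ser73-phosphorylated biotin-GST-cJun using HepG2 lysate JNK3 activated by IL-1β and TNFα.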

Assay [7] addresses 3',5'-cyclic-AMP phosphodiesterase 4B (Homo sapiens) (UniProt Q07343). Description: qHTS Assay for Inhibitors of PDE-IV (AID 607; active means well fitted activation curve with a large enough effect in the main read-out, with a control signal flat, not every such curve was filed as active; further: % of control where 0% means no effect). The gist of the method: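 Cell-based read-out of cAMP via a modified cyclic nucleotide-gated channel and membrane potential dye (535/590 nm) in HEK293 cells expressing PDE4 endogenously. Compounds tested up to 22.9 uM final; 100 uM RO 20-1724 reference.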
For orientation: qHTS replaces the single test concentration by a dilution series.

Assay [8] addresses Guanine nucleotide-binding protein G(i) subunit alpha-1 (Homo sapiens) (UniProt P63096). In words: qHTS Assay for Inhibitors of RGS12 GoLoco Motif Activity (Green Fluorophore) (AID 879).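 Further: 0% = labeled peptide with Gαi1 and full inhibition = labeled peptide alone without protein; negative values mean loss of peptide binding seen as reduced polarization.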 The gist of the method: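 A drop in FITC polarization marked displacement of the FITC-tagged RGS12 GoLoco peptide (10 nM) from Gαi1 (50 nM). Compounds were incubated 10 min at room temperature in Tris pH 7.5 buffer containing 150 mM NaCl, 0.1 mM GDP and 0.05% NP40; unlabeled peptide titration served as control.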

The target of assay [9] is Muscarinic acetylcholine receptor M1 (Rattus norvegicus) (UniProt P08482). Description: qHTS Assay for Antagonists of Acetylcholine Muscarinic M1 Receptor: Measurement of IP-One Response (AID 944). Further: nearly all actives have a fitted effect of over 75% in size. The essentials: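 IP1 accumulation measured via TR-FRET between d2-IP1 and Eu-cryptate anti-IP1 antibody after carbachol (200 nM, EC80) stimulation for 30 min; rat M1-transfected CHO cells received compound 10 min before agonist.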

In assay [10] the target is Pyruvate kinase (Leishmania mexicana) (UniProt Q27686). In words: qHTS Validation Assay for Inhibitors of Leishmania Mexicana Pyruvate Kinase (AID 945).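 Further: 0% = DMSO only neutral control wells.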 The essentials: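 Compounds are tested as eight-point concentration series. Reactions contain 0.2 nM LmPYK E451W, 0.5 mM PEP, 0.1 mM ADP, 7 mM MgCl2 and 50 mM KCl at pH 7.2, run 1 h at room temperature, then read by PKLight luminescence.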
Sequence of Pyruvate kinase (Leishmania mexicana) (Q27686 2-499 E452W): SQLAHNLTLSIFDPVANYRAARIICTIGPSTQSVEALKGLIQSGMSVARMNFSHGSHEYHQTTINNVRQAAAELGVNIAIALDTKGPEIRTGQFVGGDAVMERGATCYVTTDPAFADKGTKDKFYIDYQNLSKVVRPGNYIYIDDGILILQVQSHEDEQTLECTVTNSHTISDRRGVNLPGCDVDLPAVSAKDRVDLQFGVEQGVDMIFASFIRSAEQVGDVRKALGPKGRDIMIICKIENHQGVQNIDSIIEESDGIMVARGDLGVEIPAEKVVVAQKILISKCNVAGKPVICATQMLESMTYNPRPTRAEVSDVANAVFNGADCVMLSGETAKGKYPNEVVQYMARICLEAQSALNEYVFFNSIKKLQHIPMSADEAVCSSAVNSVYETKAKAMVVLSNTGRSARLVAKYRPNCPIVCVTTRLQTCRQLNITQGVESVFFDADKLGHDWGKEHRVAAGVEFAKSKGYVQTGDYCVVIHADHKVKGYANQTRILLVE

The target in assay [11] is Pyruvate kinase PKM (Homo sapiens) (UniProt P14618). In words: qHTS Assay for Activators of Human Muscle Pyruvate Kinase (AID 954; active means well fitted curve in the direction sought with a large enough effect, not every such curve was filed as active;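 further: 0% = uninhibited enzyme and -100% = no enzyme or full thiadiazolimine inhibition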). The essentials: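 ATP production by PKM2 detected via luciferase luminescence after 1 h room-temperature reaction (0.1 nM enzyme, PEP at Km 0.5 mM, ADP 0.1 mM, pH 7.2 imidazole buffer). Inhibition scaled to no-enzyme control; activation referenced to 0.3 nM enzyme wells.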
Sequence of Pyruvate kinase PKM (Homo sapiens) (P14618 whole entry, looked up): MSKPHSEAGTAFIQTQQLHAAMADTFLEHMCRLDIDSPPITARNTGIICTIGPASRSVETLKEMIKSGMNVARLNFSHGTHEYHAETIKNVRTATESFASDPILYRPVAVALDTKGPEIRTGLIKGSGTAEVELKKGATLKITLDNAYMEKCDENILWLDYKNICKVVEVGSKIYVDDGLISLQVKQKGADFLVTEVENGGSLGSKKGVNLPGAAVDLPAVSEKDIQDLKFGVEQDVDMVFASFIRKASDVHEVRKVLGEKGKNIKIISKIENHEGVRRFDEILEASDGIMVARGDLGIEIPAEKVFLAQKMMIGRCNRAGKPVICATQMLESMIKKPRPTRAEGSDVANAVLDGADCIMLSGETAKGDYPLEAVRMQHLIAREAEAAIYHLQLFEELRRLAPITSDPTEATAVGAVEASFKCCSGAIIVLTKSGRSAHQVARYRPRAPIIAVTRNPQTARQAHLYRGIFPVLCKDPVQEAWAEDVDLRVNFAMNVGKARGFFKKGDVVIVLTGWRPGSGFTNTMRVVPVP

For assay [12], the target named is Alpha-galactosidase (Coffea arabica) (UniProt Q42656). Description: Counterscreen for Glucocerebrosidase Inhibitors: qHTS Assay for Coffee Bean alpha-Galactosidase at pH 4.5 (AID 957).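 Further: plate controls were enzyme alone for no effect and no enzyme for full effect.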 The gist of the method:
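Fluorogenic qHTS at pH 4.5 (citrate buffer with Tween-20): 2 nM enzyme, 80 uM 4-MU-alpha-galactoside substrate, compound titrated 0.7 nM to 77 uM, 20 min room temperature. Glycine/NaOH stop; 4-MU read Ex 365/Em 440; Hill-equation AC50 against no-enzyme and enzyme controls.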
On the technique in general: Counterscreens check selectivity or assay interference.

Assay [13] addresses Alpha-galactosidase A (Homo sapiens) (UniProt P06280). Description: Counterscreen for Glucocerebrosidase Inhibitors: qHTS Assay for Human alpha-Galactosidase at pH 4.5 (AID 992). Further: 0% is about no effect. The essentials:
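Fluorogenic 1536-well qHTS at pH 4.5 (citrate, Tween-20): 2 nM enzyme, 80 uM 4-MU-alpha-galactoside, 20 min room temperature, NaOH/glycine stop. Titration 0.7 nM to 77 uM, data normalized to no-enzyme and full-activity controls, Hill-fitted AC50.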

The target of assay [14] is alpha-glucosidase (Oryza sativa, rice) (UniProt Q653V4). Description: Counterscreen for Glucocerebrosidase Inhibitors: qHTS Assay for Rice alpha-Glucosidase at pH 5.0 (AID 997).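 Further: 0% = full activity with enzyme and -100% = basal without enzyme.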 The essentials:
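Endpoint fluorogenic assay at pH 5.0: compounds (0.7 nM to 77 uM) titrated against 4 nM rice enzyme and 400 uM 4-MU-alpha-glucoside for 20 min at room temperature; NaOH/glycine stop, read ex 365/em 440 nm, Hill-fitted AC50.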

In assay [15] the target is Alpha-galactosidase (Coffea arabica) (UniProt Q42656). In words: Counterscreen for Glucocerebrosidase Inhibitors: qHTS Assay for Coffee Bean alpha-Galactosidase at pH 5.9 (AID 998).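 Further: plate controls were uninhibited enzyme for no effect and no-enzyme basal signal for full effect.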 The essentials:
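Fluorogenic 4-MU substrate hydrolysis, 80 uM substrate and 2 nM coffee bean alpha-galactosidase, pH 5.9 citrate buffer, 20 min at room temperature, then NaOH/glycine stop. Titration 0.7 nM–77 uM, normalized to no-enzyme and enzyme controls, AC50 via Hill equation.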

The nature of assay [16]: qHTS Assay for Lipid Storage Modulators (AID 1519; calls by dose curve; further: potency means the concentration at half of the fitted maximal effect). The following applies: Drosophila S3 cells, BODIPY lipid droplet/cell ratio, laser cytometry, cells loaded with oleic acid; for activity change, negative = inhibition: at 57.5 µM (top of the series). The gist of the method:
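Cells seeded at 5,000 per well were treated with compounds over a concentration series and loaded with oleic acid (400 uM, as added). Lipid droplet fluorescence (488 nm excitation, 500-530 nm channel) was read by laser-scanning cytometry and normalized to 20 uM Triacsin C.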

The subject of assay [17] is Zika virus NS2B-NS3 protease. In words: Primary screen GU AMC qHTS for Zika virus inhibitors (AID 1347154).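 Further: 0% = no-inhibitor control and -100% = no-enzyme control; nearly all actives have a fitted effect of over 70% in size.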 The essentials: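 Fluorogenic AMC-substrate cleavage by noncovalent NS2B-NS3 protease complex (25 nM, pH 8.0 Tris buffer with Tween 20) followed for 15 minutes at room temperature (~20% conversion). Percent inhibition from ex340/em450 signal change, fitted by 4-parameter Hill equation.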

Assay [18] in a line: Primary qHTS for small molecule stabilizers of the endoplasmic reticulum resident proteome: Secreted ER Calcium Modulated Protein (SERCaMP) assay (AID 1508630). Further: on the % scale 0 is the no-effect control and ±100 the full control effect. The essentials: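 The SH-SY5Y reporter protocol was run at 3 concentrations up to 38.3 uM (primary) or 11 concentrations (follow-up): 16 h compound, 100 nM thapsigargin for 4 h, then extracellular luciferase luminescence.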

Assay [19] addresses DNA dC->dU-editing enzyme APOBEC-3G (Homo sapiens) (UniProt Q9HC16). In words: qHTS for inhibitors of Vif-A3G interactions: Validation (AID 588379). Further: 0% is about no effect. The gist of the method: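 Yellow fluorescence (Ex 488, Em 500-530) of Vif-coexpressing HeLa A3G-eYFP cells, scanned by Acumen cytometer, reports blocked A3G degradation. Cells plated at 700/well overnight at 37 deg C before compound addition, then a further overnight compound incubation at 37 deg C.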

The mark [20] stands for this setting: measured here: cell count channel max response.
[21] abbreviates: measured here: lipid channel max response.

Inconclusive results are not listed. Calls of active or inactive are those of the source. Unless noted, the call rests on the fitted dose curve; in most records, active means well fitted curve in the direction sought with a large enough effect; inconclusive means small, poorly fitted or top-dose-only effect, or another doubt; inactive means no such curve, though single readings can be large; an effect the other way counts as inactive or inconclusive. Where a SMILES comes first, the peptide text is derived from it.

Sequence of Cytochrome P450 1A2 (Homo sapiens) (P05177 whole entry, looked up): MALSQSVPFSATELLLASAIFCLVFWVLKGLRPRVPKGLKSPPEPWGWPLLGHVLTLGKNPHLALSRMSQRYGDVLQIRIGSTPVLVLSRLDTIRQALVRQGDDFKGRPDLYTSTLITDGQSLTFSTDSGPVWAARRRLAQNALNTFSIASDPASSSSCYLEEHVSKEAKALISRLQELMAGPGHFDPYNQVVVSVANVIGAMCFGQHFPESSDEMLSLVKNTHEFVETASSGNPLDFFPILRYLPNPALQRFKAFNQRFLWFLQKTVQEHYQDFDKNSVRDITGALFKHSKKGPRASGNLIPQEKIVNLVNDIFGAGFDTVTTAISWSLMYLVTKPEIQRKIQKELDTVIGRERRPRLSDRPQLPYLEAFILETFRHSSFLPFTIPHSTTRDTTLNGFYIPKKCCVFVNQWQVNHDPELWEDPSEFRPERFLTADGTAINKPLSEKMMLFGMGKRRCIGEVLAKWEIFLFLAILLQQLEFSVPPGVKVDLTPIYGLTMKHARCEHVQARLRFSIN
Sequence of 3',5'-cyclic-AMP phosphodiesterase 4B (Homo sapiens) (Q07343 whole entry, looked up): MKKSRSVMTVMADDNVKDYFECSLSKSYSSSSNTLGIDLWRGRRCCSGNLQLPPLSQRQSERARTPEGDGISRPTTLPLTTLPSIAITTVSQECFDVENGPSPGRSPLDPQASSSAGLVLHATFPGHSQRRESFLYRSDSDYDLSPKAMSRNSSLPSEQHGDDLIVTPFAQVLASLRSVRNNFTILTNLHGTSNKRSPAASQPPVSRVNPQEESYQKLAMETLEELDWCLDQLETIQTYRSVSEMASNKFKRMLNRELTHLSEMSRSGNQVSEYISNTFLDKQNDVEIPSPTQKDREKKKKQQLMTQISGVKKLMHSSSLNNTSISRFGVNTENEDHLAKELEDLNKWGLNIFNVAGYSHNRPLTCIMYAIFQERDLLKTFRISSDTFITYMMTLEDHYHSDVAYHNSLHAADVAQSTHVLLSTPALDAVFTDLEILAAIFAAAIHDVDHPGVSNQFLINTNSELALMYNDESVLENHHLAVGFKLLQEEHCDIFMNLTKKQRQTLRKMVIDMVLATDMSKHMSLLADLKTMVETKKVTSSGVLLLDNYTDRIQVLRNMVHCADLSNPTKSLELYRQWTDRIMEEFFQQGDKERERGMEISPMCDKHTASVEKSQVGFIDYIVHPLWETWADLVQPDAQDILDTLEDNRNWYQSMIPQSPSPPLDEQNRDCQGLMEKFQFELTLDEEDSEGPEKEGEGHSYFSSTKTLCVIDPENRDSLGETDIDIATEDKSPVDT
Sequence of DNA dC->dU-editing enzyme APOBEC-3G (Homo sapiens) (Q9HC16 whole entry, looked up): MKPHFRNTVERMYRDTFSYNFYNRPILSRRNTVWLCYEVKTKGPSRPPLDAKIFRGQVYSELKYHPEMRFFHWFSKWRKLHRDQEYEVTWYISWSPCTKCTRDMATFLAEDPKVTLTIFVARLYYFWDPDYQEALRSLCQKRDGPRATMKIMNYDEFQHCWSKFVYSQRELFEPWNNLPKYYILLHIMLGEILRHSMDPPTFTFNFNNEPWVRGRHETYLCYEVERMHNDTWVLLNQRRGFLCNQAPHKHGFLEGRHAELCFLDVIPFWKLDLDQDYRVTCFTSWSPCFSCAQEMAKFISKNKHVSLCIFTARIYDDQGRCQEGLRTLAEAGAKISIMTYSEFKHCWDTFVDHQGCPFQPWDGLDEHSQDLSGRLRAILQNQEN
Sequence of Alpha-galactosidase (Coffea arabica) (Q42656 whole entry, looked up): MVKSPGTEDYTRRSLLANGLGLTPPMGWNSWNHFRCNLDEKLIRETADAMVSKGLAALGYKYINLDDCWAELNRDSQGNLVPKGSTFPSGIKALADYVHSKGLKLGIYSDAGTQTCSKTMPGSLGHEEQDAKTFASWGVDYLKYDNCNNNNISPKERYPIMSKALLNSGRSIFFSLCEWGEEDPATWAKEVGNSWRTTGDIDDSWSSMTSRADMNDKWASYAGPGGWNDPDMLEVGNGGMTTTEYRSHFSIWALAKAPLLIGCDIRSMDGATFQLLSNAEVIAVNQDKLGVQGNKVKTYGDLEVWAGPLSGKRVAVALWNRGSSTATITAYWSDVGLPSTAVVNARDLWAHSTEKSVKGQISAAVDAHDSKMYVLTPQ
Sequence of Guanine nucleotide-binding protein G(i) subunit alpha-1 (Homo sapiens) (P63096 whole entry, looked up): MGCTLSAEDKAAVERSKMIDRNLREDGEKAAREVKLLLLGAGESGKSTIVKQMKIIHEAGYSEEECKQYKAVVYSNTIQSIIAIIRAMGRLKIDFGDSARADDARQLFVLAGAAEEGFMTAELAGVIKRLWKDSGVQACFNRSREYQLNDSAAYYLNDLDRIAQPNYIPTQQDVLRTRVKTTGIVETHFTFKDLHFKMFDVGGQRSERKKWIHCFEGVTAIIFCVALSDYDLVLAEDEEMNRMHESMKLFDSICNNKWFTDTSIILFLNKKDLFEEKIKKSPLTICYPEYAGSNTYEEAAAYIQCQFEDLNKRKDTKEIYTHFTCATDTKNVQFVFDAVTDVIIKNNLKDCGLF
Sequence of Alpha-galactosidase A (Homo sapiens) (P06280 whole entry, looked up): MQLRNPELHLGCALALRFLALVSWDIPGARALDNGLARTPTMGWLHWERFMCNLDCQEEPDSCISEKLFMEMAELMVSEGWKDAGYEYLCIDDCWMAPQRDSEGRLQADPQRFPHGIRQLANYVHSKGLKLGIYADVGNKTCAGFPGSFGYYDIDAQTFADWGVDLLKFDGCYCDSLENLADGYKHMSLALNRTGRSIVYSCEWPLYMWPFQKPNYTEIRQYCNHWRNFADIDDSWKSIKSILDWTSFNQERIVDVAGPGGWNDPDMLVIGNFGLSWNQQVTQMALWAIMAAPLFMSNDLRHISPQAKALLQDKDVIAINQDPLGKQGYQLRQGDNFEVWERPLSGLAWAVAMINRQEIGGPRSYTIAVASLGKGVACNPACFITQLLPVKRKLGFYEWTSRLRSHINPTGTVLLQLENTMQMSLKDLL

For `C[C@H](N)Cc1c[nH]c2ccc(O)cc12`, the Potency result in assay [1], in [7], in [9], in [17] and in assay [18] was “inactive” throughout. In addition, the activity change, negative = inhibition in assay [2] is 3.63% (inactive); in assay [16], 0.648% (inactive). Moreover, the molecule was called inactive in [3], in assay [6], in [8], in [10], in assay [11] and in assay [12]. Besides, the call in assay [13], in assay [14] and in assay [15] was inactive. The Potency in assay [4] and in assay [5] was > 46 µM (inactive) each time. Further, the max response in assay [16] (setting [20]) came out at 20.6%; in [16] (setting [21]) it was 23.2%.

On to `NC(=O)[C@@H]1CCCN1C(=O)[C@H](Cc1ccccc1)NC(=O)[C@@H]1CCCN1C(=O)[C@@H](N)Cc1ccc(O)cc1` (H-YPFP-NH2), for which the activity change, negative = inhibition in assay [17] is 12.8% [at 6.83 µM] (inactive); in [18] it was -13.2% [at 3.88 µM] (inactive).

Turning to `C=C1C(=O)O[C@@H]2C[C@@H](C)[C@@H]3C=CC(=O)[C@@]3(C)[C@@H](O)[C@H]12`, the Potency entry in assay [17] and in [18] was “inactive” throughout.

On to `CC(C)C[C@H](NC(=O)[C@H](Cc1ccccc1)NC(=O)CNC(=O)[C@H](CS)N(C(=O)[C@@H](N)Cc1ccc(O)cc1)C(C)(C)C)C(=O)N([C@H](C(=O)O)[C@H](C)O)C(C)(C)C` (HELM PEPTIDE1{Y.[CC(C)(C)N([C@@H](CS)C(=O)[*:2])[*:1]].G.F.L.[C[C@H](O)[C@@H](C(=O)O)N(C(C)(C)C)[*:1]]}$$$$V2.0), for which the activity change, negative = inhibition in assay [17] was 12.2% [at 6.83 µM] (inactive); in assay [18] it was -10.6% [at 3.88 µM] (inactive).

As for `COc1ccc(C(=O)O[C@H]2CC[C@@]3(C)C4CCC5[C@]6(O)C[C@H](O)[C@@]7(O)C(CN8C[C@@H](C)CC[C@H]8[C@@]7(C)O)[C@]6(O)C[C@@]53O[C@@]42O)cc1OC` (stereo not given in full), the Potency entry in assay [17] and in [18] was “inactive” throughout.

For `COc1cccc2c1C13CC[N+]4(CC5CC5)CO[C@]1(CCC(=O)C3)C4C2`, the Potency result in assay [17] and in [18] was “inactive” each time.

With `N[C@@H](CCCCP(=O)(O)O)C(=O)O`, in assay [4], the Potency is > 46 µM (inactive). Also, the molecule was classed as inactive in assay [6]. Also, the Potency result in assay [7], in assay [19], in assay [17] and in assay [18] was “inactive” throughout. The activity change, negative = inhibition in [16] was 0.372% (inactive). In addition, the max response was -29.3% in assay [16] (setting [20]) and -29% in [16] (setting [21]).

Regarding `Oc1ccc2c3c1O[C@H]1c4[nH]c5c(c4C[C@@]4(O)[C@@H](C2)N(CC2CC2)CC[C@]314)C[C@]1(O)[C@H]2Cc3ccc(O)c4c3[C@@]1(CCN2CC1CC1)[C@@H]5O4`, the Potency in [4] and in [5] was > 46 µM (inactive) throughout. Also, the outcome in assay [6] was inactive. The Potency entry in [7], in assay [19], in assay [17] and in assay [18] was “inactive” throughout. Besides, the activity change, negative = inhibition in assay [16] was -0.108% (inactive). Further, the max response in assay [16] (setting [20]) came to 16.4%; in [16] (setting [21]) it was 18.7%.

Regarding `CC1OC(=O)C(C(C)C)NC(=O)C(C(C)C)OC(=O)C(C(C)C)NC(=O)C(C)OC(=O)C(C(C)C)NC(=O)C(C(C)C)OC(=O)C(C(C)C)NC(=O)C(C)OC(=O)C(C(C)C)NC(=O)C(C(C)C)OC(=O)C(C(C)C)NC1=O` (stereo not given), the Potency in assay [16] was 0.316 µM (active). For the same molecule, the results for the max response in assay [16] (setting [20]) and in assay [16] (setting [21]) were 0.207% and -94.2%, respectively. The Potency result in assay [17] and in [18] was “inactive” each time.

With `CC(C)(C)c1o[nH]c(=O)c1C[C@H](N)C(=O)O`, the Potency result in [1], in assay [7], in assay [9], in [19], in assay [17] and in [18] was “inactive” throughout. Also, the activity change, negative = inhibition in assay [2] is -2.55% (inactive); in [16] it was 1.88% (inactive). Further, the outcome in [3], in assay [6], in assay [8], in assay [10], in [11] and in assay [12] was inactive. Further, the outcome in assay [13], in assay [14] and in [15] was inactive. Moreover, the Potency in [4] and in assay [5] was > 46 µM (inactive) throughout. Besides, the max response in assay [16] (setting [20]) is -7.92%; in assay [16] (setting [21]), -7.95%.

Values taken from PubChem BioAssay (NCATS).
